Source: PubChem
Shown are actives, neighbours in structure and some others; about 2.8% of the full set was active somewhere.
KKLEB cytotox: CF airway cell cytotoxicity counter-screen. KKLEB CF airway cells viability, ATPlite luminescence, overnight; hits give low values; cells stimulated with P. aeruginosa culture filtrate. activity change (cytotoxicity), % at 5 µM. 0.36% of 360,000 active. AID 602141;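 active = corrected activity change at or below -50% at 5 µM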
Peg3 promoter: inhibitors of Peg3 promoter; HeLa PEG-Prom luciferase reporter, luminescence, overnight; inhibition, % at 20 µM; 1.7% of 360,000 active; AID 588405;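 active = inhibition of at least 50% at 20 µM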
MITF TRPM1 inh: MITF TRPM1 promoter inhibition in SK-MEL-5 cells; inhibition, % at 12.5 µM; SK-MEL-5 TRPM1 promoter luciferase, 24 h; 0.83% of 330,000 active;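 active = mean inhibition across replicates of 60% or more, whatever share of single replicates reaches that level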
HIF-2a block: HIF-2a inhibition; 0.72% of 360,000 active; inhibition, % at 18.8 µM; 786-0 RCC cells HIF-2a reporter, luciferase luminescence, overnight; AID 624352;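 active = inhibition of the luminescence signal of 40% or more relative to plate controls, in a single-dose primary screen at 18.75 µM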
CF NFkB block: inhibitors of cystic fibrosis induced NF-kB. inhibition, % at 5 µM. 0.86% of 360,000 active. KKLEB NF-kB-GFP reporter, PAF-induced, GFP fluorescence overnight;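 active = at least 50% inhibition at 5 µM, scaled per plate between neutral and stimulator controls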;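 note: PAF is a Pseudomonas aeruginosa culture filtrate used as stimulus; plate controls were PAF-stimulated DMSO wells for no effect and unstimulated DMSO wells for full effect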
Shn3 inh set2: inhibitors of Schnurri-3 3'UTR reporter in osteoblasts; inhibition, % at 12.5 µM; AID 588674; 0.52% of 360,000 active; Clone20 osteoblast Shn3 3'UTR firefly luciferase, 24 h;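 active = mean inhibition of at least 75% with every replicate also reaching 75%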;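 note: 0% = median of neutral control wells and 100% = pilot-screen positive control compound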
* marks the source's active call; other numbers are inactive results; · = no result shown.

SMILES | KKLEB cytotox | Peg3 promoter | MITF TRPM1 inh | HIF-2a block | CF NFkB block | Shn3 inh set2
COc1ccc(CC(=O)N(CCC2=CCCCC2)c2c(N)n(Cc3ccccc3)c(=O)[nH]c2=O)cc1 | 0.3 | 16.6 | · | 12.9 | -13.5 | -2.5
S=C1Cc2ccccc2N1 | 18.4 | 95.5* | 91.1* | 22.1 | -7.0 | 27.4
CC[C@]12c3[nH]c4ccc(Cl)cc4c3CCN1C(=O)[C@@H](CC(=O)NC/C=C(\C)CCC=C(C)C)C[C@@H]2C(=O)N1CCN(C(=O)C2CC2)CC1 | -3.8 | 60.0* | 38.5 | -27.7 | 19.1 | 43.2
O=C(O)COc1ccc2occ(C(=O)c3ccccc3)c2c1 | -0.4 | 6.9 | -16.3 | 7.3 | 5.5 | -6.2
CCCCN1CC(COCc2ccccc2)Oc2cccc(Oc3ccc(OC)cc3)c2S1(=O)=O (stereo not drawn) | 7.5 | 4.3 | -5.4 | 14.6 | 6.2 | 55.5
CCOc1ccc(-c2cn3ccccc3n2)cc1 | -51.3* | -82.6 | 18.6 | -78.8 | -24.7 | 0.3
C/C(=N\Nc1nnc(-c2ccccc2)c(-c2ccccc2)n1)c1cccc([N+](=O)[O-])c1 | -51.3* | 19.2 | -21.6 | 10.1 | 33.8 | 13.5
C[C@@H]1CN([C@H](C)CO)C(=O)c2cc(NC(=O)Nc3ccc(C(F)(F)F)cc3)ccc2O[C@H]1CN(C)Cc1ccc(Cl)c(Cl)c1 | -0.5 | 46.6 | 49.8 | -14.9 | -0.1 | 25.1
COc1ccc(C[C@H]2CN3C(=NC[C@H]3Cc3ccccc3)N2CCNC(=O)c2ccc(C)c(Br)c2)cc1 | -9.2 | 94.7* | 57.9 | 4.9 | 32.7 | 12.7
O=C(COC(=O)/C=C/C(=O)OCC(=O)NC12CC3CC(CC(C3)C1)C2)NC12CC3CC(CC(C3)C1)C2 | -16.1 | 102.7* | 76.0* | 28.9 | 40.6 | 60.8
C#CCOCCOCCOCCNc1nc(N2CCN(C(=O)CCCCCCCCCCNC(=O)[C@@H](CCSC)n3cc(CCO)nn3)CC2)nc(N2CCN(C(=O)CCCCCCCCCCNC(=O)[C@H]([C@@H](C)CC)n3cc(CCCCN=C(N)N)nn3)CC2)n1 | 13.0 | -2.3 | 62.7* | -2.2 | -9.9 | 46.2
CCN(CC)CCCOc1ccc(Cl)c(Cl)c1 | 1.0 | 20.0 | 5.7 | 16.2 | 0.6 | 3.2
COc1nccnc1NS(=O)(=O)c1ccc(NC(=O)c2cccc(C)c2)cc1 | 10.1 | -0.6 | 0.3 | 9.4 | -7.8 | -13.8
O=Cc1cn(-c2ccccc2)nc1-c1ccccc1 | -15.2 | -71.5 | -42.4 | -155.5 | 6.3 | -34.7
O=C(CN1CCN(Cc2ccccc2)CC1)N=Nc1c(O)[nH]c2ccccc12 | -8.1 | 52.0* | -5.0 | 12.9 | -2.8 | -18.7
COc1ccc(-c2nc(S(=O)(=O)c3ccccc3)c(NCCCN3CCOCC3)o2)cc1 | 1.7 | -4.6 | 2.5 | -11.9 | -4.7 | -11.4
O=C(Nc1ccccc1)Nc1cc(Cl)cc(Cl)c1 | -45.0 | -62.4 | -0.8 | -157.7 | 48.5 | 66.5
COc1cc(C(C(=O)NC2CCCCC2)N(CCN2CCOCC2)C(=O)C2COc3ccccc3O2)cc(OC)c1OC (stereo not drawn) | 6.5 | 21.9 | -9.4 | 16.0 | -3.5 | -8.1
O=C(O)c1ccc(Oc2nc3ccccc3s2)cc1 | 9.8 | 84.0* | -69.7 | -126.9 | -17.2 | -18.0
Cc1occc(=O)c1O | -88.4* | -4.6 | 1.0 | -1.4 | -16.9 | -8.3
CN(C)CCn1cnc2c(c1=N)C(c1ccccc1)c1ccc3ccccc3c1O2 (stereo not drawn) | -10.1 | 108.7* | 92.5* | -9.4 | 9.9 | 20.1
COc1ccc(OC)c(-c2nc(C(=O)NCC3CCCO3)cc3c2[nH]c2ccccc23)c1 (stereo not drawn) | -1.1 | 25.4 | 18.6 | 20.0 | 17.8 | 10.5
CCn1c2c(c3cc(OCC(C)C)ccc31)CCCC2=O | -3.5 | 8.8 | -13.0 | 10.3 | 12.5 | 24.1
COCCn1c(C)cc(C(=O)COC(=O)c2ccc[nH]c2=O)c1C | 1.7 | 51.7* | 15.3 | 31.2 | 10.6 | 0.5
C/C(=N\NC(=O)c1cc(-c2cccs2)nc2ccccc12)c1ccccn1 | -4.4 | 45.5 | 88.2* | -5.5 | -39.0 | 93.7*
SMILES | KKLEB cytotox | Peg3 promoter | MITF TRPM1 inh | HIF-2a block | CF NFkB block | Shn3 inh set2
CN(CCC#N)C(=O)COC(=O)c1ccc(Cl)c(S(=O)(=O)N(C)c2ccccc2)c1 | -1.7 | 20.6 | -18.4 | 20.1 | -5.5 | -10.4
Cc1ccc(C)c(NC(=S)NC(NC(=O)Cc2ccccc2)C(Cl)(Cl)Cl)c1 (stereo not drawn) | 10.0 | 83.8* | 4.5 | 6.9 | 17.8 | 28.3
COC(=O)[C@@]1(Cc2ccc(F)cc2)[C@H]2c3cc(C(=O)N(C)C)n(CCF)c3C[C@H]2CN1C(=O)c1ccccc1 | · | · | · | 19.2 | · | ·
C[C@H]1CN([C@@H](C)CO)C(=O)CCCn2nncc2CO[C@@H]1CN(C)S(=O)(=O)c1ccc(-c2ccccc2)cc1 | 6.0 | -8.6 | · | 4.8 | -16.0 | -13.1
O=C(OC1CO[C@H]2O[C@@H]1[C@H](OC(=O)c1ccccc1)[C@H]2OC(=O)c1ccccc1)c1ccccc1 (stereo partly drawn) | -2.3 | 21.3 | · | 22.4 | 18.1 | -16.2
COc1cccc(Nc2nc(NCC3CCCO3)c3ccccc3n2)c1 (stereo not drawn) | -17.1 | 24.3 | 31.6 | -2.5 | -12.2 | 87.7*
COc1ccc(Cn2cc(Cn3c4ccccc4c(=O)n3C(C)C)nn2)cc1 | 1.9 | 6.4 | · | 7.7 | -6.6 | -10.3
C=CCNc1ncnc2c1ncn2[C@H]1CN(Cc2cccc3ccccc23)C[C@@H](CO)O1 | 8.6 | 18.1 | · | 12.4 | -9.5 | 1.7
O=C(N1CCN=C1SCc1cccnc1)C12CC3CC(CC(C3)C1)C2 | -21.9 | 22.5 | 9.5 | 29.9 | 46.8 | -18.5
CN(C)c1ccc(C=c2c3ccccc3n3c2c2ccccc2[n+]3C)cc1 | -7.6 | 71.4* | -11.6 | -8.7 | 23.0 | 92.6*
COc1ccc(-c2csc(N(CCCN(C)C)C(=O)c3ccc(OC)c(OC)c3)n2)cc1 | -6.1 | -11.1 | · | -0.1 | 20.8 | -12.4
CN(C)CCCNc1nc2cc(-c3ccsc3)sc2c(=O)n1C | 0.0 | -3.9 | · | -27.7 | -11.4 | -22.4
COc1ccccc1NC(=O)Nc1nc(C(N)Cc2ccccc2)cs1 (stereo not drawn) | 3.4 | 60.5* | · | -6.0 | 3.7 | 28.8
CN(C)c1ccc(/C=N/NC(=O)COc2ccccc2)cc1 | -4.5 | -104.5 | -19.8 | -104.4 | -6.2 | 9.3
COc1ccc(N(C)C(=O)c2ccc3snnc3c2)cc1 | -12.2 | -2.4 | · | -5.1 | -1.1 | 86.8*
Cc1ccc(C)c(N2CCN(C(=S)Nc3ccc4nc(N5CCN(C)CC5)cc(C)c4c3)CC2)c1 | -11.4 | 31.0 | 84.7* | 0.7 | 15.4 | 41.1
COc1ccc(C(=O)N/N=C(\c2ccccc2)c2ccccn2)cc1 | -7.2 | 37.5 | 55.3 | 10.1 | 13.3 | 86.7*
O=C1CN(C(=O)COC(=O)c2ccc(Br)o2)c2ccccc2N1 | -0.9 | 2.4 | 7.6 | 10.2 | -5.0 | 3.2
Fc1ccc2cc(-c3ccccc3F)ncc2c1 | 19.6 | -233.1 | -48.7 | -195.1 | -9.7 | -90.6
N/C(=N\N=Cc1ccc2c(c1)OCO2)NN=Cc1ccc2c(c1)OCO2 | -3.7 | 32.2 | 66.2* | -5.7 | 8.1 | -7.6
CCC(C)(C)NC(=O)CN(Cc1ccco1)C(=O)CCC(=O)Nc1nccs1 | 3.9 | -33.8 | 3.4 | 9.9 | 13.8 | 2.1
CCSc1nc2c(cnn2-c2ccccc2)c(=O)n1N | 4.8 | -268.5 | -66.1 | -257.0 | 11.2 | -105.6
Nc1c(C(=O)NCC2CCCO2)c2nc3ccccc3nc2n1/N=C/c1ccncc1 (stereo not drawn) | -4.6 | 59.5* | 4.0 | 3.8 | -35.1 | -1.2
